The full data set covers some 8,800 targets. This sample favours those with a hit. About 0.5% of all pairs of compound and target were hits. A number with no mark means an inactive call.

UniProt Q5RI15, sequence (Q5RI15 whole entry, looked up): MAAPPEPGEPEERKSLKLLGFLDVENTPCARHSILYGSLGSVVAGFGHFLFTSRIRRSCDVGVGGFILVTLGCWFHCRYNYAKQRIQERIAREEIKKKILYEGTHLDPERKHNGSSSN
UniProt Q9NPI6, sequence (Q9NPI6 whole entry, looked up): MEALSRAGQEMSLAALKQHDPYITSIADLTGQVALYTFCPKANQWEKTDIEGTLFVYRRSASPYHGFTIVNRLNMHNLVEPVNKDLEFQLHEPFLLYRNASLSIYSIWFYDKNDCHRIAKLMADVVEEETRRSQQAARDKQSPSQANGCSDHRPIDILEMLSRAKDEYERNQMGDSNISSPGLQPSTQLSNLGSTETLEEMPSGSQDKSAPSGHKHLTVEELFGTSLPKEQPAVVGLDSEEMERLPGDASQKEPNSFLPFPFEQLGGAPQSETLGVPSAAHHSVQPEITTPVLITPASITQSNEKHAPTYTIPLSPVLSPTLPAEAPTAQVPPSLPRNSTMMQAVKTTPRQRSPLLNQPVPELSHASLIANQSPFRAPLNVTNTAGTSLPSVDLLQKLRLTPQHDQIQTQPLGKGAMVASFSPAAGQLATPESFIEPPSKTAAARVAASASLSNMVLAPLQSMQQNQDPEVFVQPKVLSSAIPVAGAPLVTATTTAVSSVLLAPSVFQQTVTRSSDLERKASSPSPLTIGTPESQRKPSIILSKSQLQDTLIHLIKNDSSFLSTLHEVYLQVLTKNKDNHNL
UniProt Q8IWV2, sequence (Q8IWV2 whole entry, looked up): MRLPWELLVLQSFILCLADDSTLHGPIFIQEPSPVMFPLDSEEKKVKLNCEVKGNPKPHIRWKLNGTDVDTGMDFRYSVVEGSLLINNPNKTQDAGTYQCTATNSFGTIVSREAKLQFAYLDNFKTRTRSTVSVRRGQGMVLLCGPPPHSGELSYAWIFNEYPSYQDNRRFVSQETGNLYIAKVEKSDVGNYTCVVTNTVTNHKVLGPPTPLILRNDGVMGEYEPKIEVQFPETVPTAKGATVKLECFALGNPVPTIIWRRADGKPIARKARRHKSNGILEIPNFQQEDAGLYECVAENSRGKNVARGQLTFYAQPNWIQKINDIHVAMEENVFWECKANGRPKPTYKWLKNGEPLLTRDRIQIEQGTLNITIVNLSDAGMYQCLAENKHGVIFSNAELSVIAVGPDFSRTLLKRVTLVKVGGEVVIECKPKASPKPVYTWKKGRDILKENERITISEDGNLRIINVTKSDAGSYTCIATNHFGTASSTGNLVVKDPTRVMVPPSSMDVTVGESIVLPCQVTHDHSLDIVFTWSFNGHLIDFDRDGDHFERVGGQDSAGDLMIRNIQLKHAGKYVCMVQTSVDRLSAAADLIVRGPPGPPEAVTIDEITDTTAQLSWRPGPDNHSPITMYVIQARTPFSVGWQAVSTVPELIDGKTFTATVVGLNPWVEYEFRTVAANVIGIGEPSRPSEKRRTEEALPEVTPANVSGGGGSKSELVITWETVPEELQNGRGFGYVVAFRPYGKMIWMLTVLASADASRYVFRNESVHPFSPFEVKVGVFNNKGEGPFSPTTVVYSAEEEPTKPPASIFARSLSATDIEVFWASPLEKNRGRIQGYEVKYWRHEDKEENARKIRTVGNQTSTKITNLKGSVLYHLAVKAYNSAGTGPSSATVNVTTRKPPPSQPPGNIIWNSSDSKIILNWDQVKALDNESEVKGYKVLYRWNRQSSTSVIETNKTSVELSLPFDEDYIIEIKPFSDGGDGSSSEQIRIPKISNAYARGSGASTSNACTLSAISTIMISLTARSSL
UniProt Q8WUH1, sequence (Q8WUH1 whole entry, looked up): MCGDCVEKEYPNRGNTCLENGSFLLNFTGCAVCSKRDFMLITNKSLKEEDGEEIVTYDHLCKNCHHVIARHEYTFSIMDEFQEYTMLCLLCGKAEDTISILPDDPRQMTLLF
UniProt P19784, sequence (P19784 whole entry, looked up): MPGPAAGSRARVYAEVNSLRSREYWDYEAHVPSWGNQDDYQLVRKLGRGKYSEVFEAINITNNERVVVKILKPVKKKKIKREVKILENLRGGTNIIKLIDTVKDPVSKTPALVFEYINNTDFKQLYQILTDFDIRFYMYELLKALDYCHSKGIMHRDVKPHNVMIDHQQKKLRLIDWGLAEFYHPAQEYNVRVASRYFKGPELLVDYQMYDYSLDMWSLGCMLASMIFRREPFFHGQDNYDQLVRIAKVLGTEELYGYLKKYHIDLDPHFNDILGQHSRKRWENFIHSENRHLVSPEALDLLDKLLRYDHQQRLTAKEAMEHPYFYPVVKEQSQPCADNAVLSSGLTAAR
UniProt O96017, sequence (O96017 whole entry, looked up): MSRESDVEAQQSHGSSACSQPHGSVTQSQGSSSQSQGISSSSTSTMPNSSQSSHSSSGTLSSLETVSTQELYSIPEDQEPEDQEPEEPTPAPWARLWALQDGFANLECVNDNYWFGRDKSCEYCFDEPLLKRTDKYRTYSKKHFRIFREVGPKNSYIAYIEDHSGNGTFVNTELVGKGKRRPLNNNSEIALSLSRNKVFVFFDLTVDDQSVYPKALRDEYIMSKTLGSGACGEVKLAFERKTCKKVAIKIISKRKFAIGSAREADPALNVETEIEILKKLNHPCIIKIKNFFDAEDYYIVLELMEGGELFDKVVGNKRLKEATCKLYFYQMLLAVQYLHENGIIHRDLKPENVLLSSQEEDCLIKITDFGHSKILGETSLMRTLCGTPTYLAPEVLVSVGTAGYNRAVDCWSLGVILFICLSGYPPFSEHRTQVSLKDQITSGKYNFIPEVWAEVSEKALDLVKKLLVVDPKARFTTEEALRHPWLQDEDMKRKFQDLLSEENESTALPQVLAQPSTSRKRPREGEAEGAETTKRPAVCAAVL
UniProt Q96KC8, sequence (Q96KC8 whole entry, looked up): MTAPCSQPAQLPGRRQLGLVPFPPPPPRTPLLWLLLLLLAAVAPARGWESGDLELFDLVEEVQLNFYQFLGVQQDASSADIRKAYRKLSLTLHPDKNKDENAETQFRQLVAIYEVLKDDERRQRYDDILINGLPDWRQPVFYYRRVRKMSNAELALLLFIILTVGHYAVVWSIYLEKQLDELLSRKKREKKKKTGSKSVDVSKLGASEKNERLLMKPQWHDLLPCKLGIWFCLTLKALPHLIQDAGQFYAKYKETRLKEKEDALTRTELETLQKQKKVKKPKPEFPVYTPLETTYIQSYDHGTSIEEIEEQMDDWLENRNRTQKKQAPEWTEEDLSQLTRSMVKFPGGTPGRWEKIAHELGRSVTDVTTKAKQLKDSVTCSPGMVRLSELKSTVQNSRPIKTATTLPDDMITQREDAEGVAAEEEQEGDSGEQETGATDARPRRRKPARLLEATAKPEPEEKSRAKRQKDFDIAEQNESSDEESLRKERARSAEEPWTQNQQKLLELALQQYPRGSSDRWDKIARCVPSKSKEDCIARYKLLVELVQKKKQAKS
UniProt Q9H2P9, sequence (Q9H2P9 whole entry, looked up): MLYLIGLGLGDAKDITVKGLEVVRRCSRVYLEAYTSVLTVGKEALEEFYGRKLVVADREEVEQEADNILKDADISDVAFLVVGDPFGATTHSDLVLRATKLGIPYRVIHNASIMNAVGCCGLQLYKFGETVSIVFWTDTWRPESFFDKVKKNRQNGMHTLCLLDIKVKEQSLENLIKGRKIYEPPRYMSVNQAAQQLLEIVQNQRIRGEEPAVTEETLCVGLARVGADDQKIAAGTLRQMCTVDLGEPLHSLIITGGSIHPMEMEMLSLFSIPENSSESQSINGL
UniProt P26374, sequence (P26374 whole entry, looked up): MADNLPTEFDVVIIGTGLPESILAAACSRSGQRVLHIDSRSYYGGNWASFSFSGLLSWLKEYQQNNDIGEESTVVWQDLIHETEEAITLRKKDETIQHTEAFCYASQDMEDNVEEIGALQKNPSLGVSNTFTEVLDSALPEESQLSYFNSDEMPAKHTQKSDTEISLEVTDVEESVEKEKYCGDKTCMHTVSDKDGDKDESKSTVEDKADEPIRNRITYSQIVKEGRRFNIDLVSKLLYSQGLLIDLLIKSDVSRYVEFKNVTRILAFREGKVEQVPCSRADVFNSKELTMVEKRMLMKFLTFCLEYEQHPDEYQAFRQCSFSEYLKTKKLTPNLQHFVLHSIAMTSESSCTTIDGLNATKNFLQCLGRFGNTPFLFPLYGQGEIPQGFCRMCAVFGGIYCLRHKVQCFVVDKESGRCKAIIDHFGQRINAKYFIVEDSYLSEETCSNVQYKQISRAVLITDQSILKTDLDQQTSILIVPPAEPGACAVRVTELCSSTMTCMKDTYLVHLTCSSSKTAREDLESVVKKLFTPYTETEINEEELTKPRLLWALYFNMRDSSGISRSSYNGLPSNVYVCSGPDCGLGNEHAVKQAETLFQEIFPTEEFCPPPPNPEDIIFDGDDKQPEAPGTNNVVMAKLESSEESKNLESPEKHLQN
UniProt P61923, sequence (P61923 whole entry, looked up): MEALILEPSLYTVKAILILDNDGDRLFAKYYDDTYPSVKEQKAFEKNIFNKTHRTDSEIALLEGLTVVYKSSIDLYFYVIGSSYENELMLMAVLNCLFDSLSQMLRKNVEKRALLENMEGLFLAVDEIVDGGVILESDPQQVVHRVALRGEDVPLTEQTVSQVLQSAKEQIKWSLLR
UniProt P09622, sequence (P09622 whole entry, looked up): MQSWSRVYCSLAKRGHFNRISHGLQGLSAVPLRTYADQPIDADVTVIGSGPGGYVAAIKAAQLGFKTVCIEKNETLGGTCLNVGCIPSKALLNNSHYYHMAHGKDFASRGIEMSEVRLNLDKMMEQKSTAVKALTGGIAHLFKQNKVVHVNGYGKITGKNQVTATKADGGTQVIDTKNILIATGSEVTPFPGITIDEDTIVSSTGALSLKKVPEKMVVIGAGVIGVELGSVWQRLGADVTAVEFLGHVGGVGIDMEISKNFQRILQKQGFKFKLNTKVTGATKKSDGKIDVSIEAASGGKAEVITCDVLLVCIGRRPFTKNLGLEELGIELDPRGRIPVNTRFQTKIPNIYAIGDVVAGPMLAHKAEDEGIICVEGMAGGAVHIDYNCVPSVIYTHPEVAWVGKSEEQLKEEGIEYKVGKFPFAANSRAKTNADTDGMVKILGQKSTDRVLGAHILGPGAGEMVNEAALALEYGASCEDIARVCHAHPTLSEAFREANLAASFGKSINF

Compound in one assay: C1=CC=C(C=C1)[C@H](COC2=CC3=C(C=C2)NC(=O)N3)NC(=O)C4=CC=CN(C4=O)CC5=CC(=C(C=C5)F)F
Nature of the assay: log2 fold change, soluble protein after heating vs DMSO (PISA); higher = thermal stabilisation; K562 lysate, 10 uM; active = over 0.2 and 3.5 SD of the protein, either way, in both replicates (recomputed). In short, it runs like this: (§1)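 Log-two fold change in thermal stability relative to solvent controls is reported from duplicates. For each sample, crude K562 extract from dounce-homogenised pellets in PBS pH 7.4 with 1 mM MgCl2, at 1 mg/mL protein, was treated with 10 μM compound for 30 min. Aliquots heated for 3 min across 48°C-58°C were pooled, brought to 0.5% NP-40 at 4°C and cleared at 21,000xg for 90 min. The supernatant was quantified by TMTpro 16plex LC-MS/MS with channel sums equalised.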
In the case of DCP1A (UniProt Q9NPI6), the log2 fold change was -0.011.
DPH5 isoform 5 (UniProt Q9H2P9): the log2 fold change was 0.047.
In the case of CLUH, A0A494C0R8, the log2 fold change was 0.014.
For the target CLIC2 (UniProt O15247), the log2 fold change is -0.022.
Still for that read-out and setting: to CNOT4 isoform 9 (UniProt O95628) belongs -0.173.
On to DLG3 isoform 2 (UniProt Q92796), for which the log2 fold change was 0.
Still for that read-out and setting: to DNAJC1 (UniProt Q96KC8) belongs -0.113; to COX20 isoform 2 (UniProt Q5RI15), 0.01.
For CTPS1 (UniProt P17812), the log2 fold change was -0.02.
Consider DLD (UniProt P09622), for which the log2 fold change was 0.005.
As for DCP2 (UniProt Q8IU60), the log2 fold change is 0.006.
CLPB isoform 2 (UniProt Q9H078): the log2 fold change is -0.031.
For the target CHURC1 isoform 2 (UniProt Q8WUH1), the log2 fold change is 0.045.
As for COQ8A (UniProt Q8NI60), the log2 fold change was 0.048.
With CKAP2 (UniProt Q8WWK9), the log2 fold change was 0.052.
For CHEK2 (UniProt O96017), the log2 fold change is -0.02.
Turning to DDX4 (UniProt Q9NQI0), the log2 fold change is -0.047.
Turning to CLCN3 (UniProt P51790), the log2 fold change is 0.094.
On the same count and under the same terms, to CHORDC1 (UniProt Q9UHD1) belongs 0.025; to CHML (UniProt P26374), 0.011; to CSNK1A1 (UniProt P48729), -0.027.
Same read-out and setting: the same measure for DNAH5 (UniProt Q8TE73): -0.019; for DIAPH3 (UniProt Q9NSV4): -0.09; for CSNK2A2 (UniProt P19784): -0.02.
Same read-out and setting: to CIAO2A (UniProt Q9H5X1) belongs -0.049.
For CSNK1G3 (UniProt Q9Y6M4), the log2 fold change was -0.041.
Regarding DDX39A (UniProt O00148), the log2 fold change was -0.022.
For the target CIP2A (UniProt Q8TCG1), the log2 fold change is -0.03.
On to COG4 (UniProt Q9H9E3), for which the log2 fold change was 0.005.
As for DERA (UniProt Q9Y315), the log2 fold change was 0.025.
With CNTN4 (UniProt Q8IWV2), the log2 fold change was 0.046.
With DAZAP1 (UniProt Q96EP5), the log2 fold change is 0.011.
For COPZ1 isoform 4 (UniProt P61923), the log2 fold change is -0.101.
In the case of DBF4 (UniProt Q9UBU7), the log2 fold change is 0.073.

Compound in a further assay: CC1=C(SC2=C1C(=N[C@H](C3=NN=C(N32)C)CC(=O)N)C4=CC=C(C=C4)Cl)C
The description is as above. In outline:
as §1
Consider DCP1A (UniProt Q9NPI6), for which the log2 fold change was -0.031.
Still for that read-out and setting: to DPH5 isoform 5 (UniProt Q9H2P9) belongs -0.024.
On to CLUH, A0A494C0R8, for which the log2 fold change was 0.118.
As to CLIC2 (UniProt O15247), the log2 fold change was 0.033.
On the same count and under the same terms, the same measure for CNOT4 isoform 9 (UniProt O95628): 0.081; for DLG3 isoform 2 (UniProt Q92796): -0.082; for DNAJC1 (UniProt Q96KC8): -0.021.
As to COX20 isoform 2 (UniProt Q5RI15), the log2 fold change is -0.047.
The same measure, in the same setting: to CTPS1 (UniProt P17812) belongs -0.013; to DLD (UniProt P09622), -0.017; to DCP2 (UniProt Q8IU60), -0.001.
On the same count and under the same terms, to CLPB isoform 2 (UniProt Q9H078) belongs -0.012; to CHURC1 isoform 2 (UniProt Q8WUH1), -0.05.
As for COQ8A (UniProt Q8NI60), the log2 fold change was 0.065.
Same read-out and setting: to CKAP2 (UniProt Q8WWK9) belongs 0.066; to CHEK2 (UniProt O96017), -0.041.
Still for that read-out and setting: the same measure for DDX4 (UniProt Q9NQI0): 0.007; for CLCN3 (UniProt P51790): 0.014; for CHORDC1 (UniProt Q9UHD1): 0.006.
CHML (UniProt P26374): the log2 fold change is -0.027.
CSNK1A1 (UniProt P48729): the log2 fold change is 0.007.
Turning to DNAH5 (UniProt Q8TE73), the log2 fold change was 0.018.
Take DIAPH3 (UniProt Q9NSV4): the log2 fold change is 0.017.
On to CSNK2A2 (UniProt P19784), for which the log2 fold change is -0.033.
CIAO2A (UniProt Q9H5X1): the log2 fold change is 0.062.
Same read-out and setting: the same measure for CSNK1G3 (UniProt Q9Y6M4): 0.017; for DDX39A (UniProt O00148): -0.018.
As for CIP2A (UniProt Q8TCG1), the log2 fold change is -0.002.
As to COG4 (UniProt Q9H9E3), the log2 fold change was 0.034.
For the target DERA (UniProt Q9Y315), the log2 fold change was 0.012.
In the case of CNTN4 (UniProt Q8IWV2), the log2 fold change was 0.073.
As for DAZAP1 (UniProt Q96EP5), the log2 fold change was -0.046.
Regarding COPZ1 isoform 4 (UniProt P61923), the log2 fold change was -0.04.
Regarding DBF4 (UniProt Q9UBU7), the log2 fold change was 0.002.

Compound in the next assay: CC1=C2C(=CC=C1)N=C(N(C2=O)C3=CC=CC=C3C)CN4C=NC5=C(N=CN=C54)N
The description is as above. In outline: as §1
Take DCP1A (UniProt Q9NPI6): the log2 fold change was 0.025.
On the same count and under the same terms, to DPH5 isoform 5 (UniProt Q9H2P9) belongs 0.021; to CLUH, A0A494C0R8, 0.133.
Still for that read-out and setting: to CLIC2 (UniProt O15247) belongs 0; to CNOT4 isoform 9 (UniProt O95628), -0.014.
Same read-out and setting: to DLG3 isoform 2 (UniProt Q92796) belongs -0.085.
For the target DNAJC1 (UniProt Q96KC8), the log2 fold change is 0.039.
Regarding COX20 isoform 2 (UniProt Q5RI15), the log2 fold change was -0.092.
Turning to CTPS1 (UniProt P17812), the log2 fold change is -0.029.
The same measure, in the same setting: the same measure for DLD (UniProt P09622): 0.008; for DCP2 (UniProt Q8IU60): 0.041.
Consider CLPB isoform 2 (UniProt Q9H078), for which the log2 fold change is 0.
Consider CHURC1 isoform 2 (UniProt Q8WUH1), for which the log2 fold change was -0.046.
As to COQ8A (UniProt Q8NI60), the log2 fold change was 0.03.
In the case of CKAP2 (UniProt Q8WWK9), the log2 fold change was 0.001.
As for CHEK2 (UniProt O96017), the log2 fold change was -0.016.
On to DDX4 (UniProt Q9NQI0), for which the log2 fold change is -0.004.
Still for that read-out and setting: the same measure for CLCN3 (UniProt P51790): 0.061; for CHORDC1 (UniProt Q9UHD1): -0.01; for CHML (UniProt P26374): 0.01.
In the case of CSNK1A1 (UniProt P48729), the log2 fold change was -0.033.
As to DNAH5 (UniProt Q8TE73), the log2 fold change is 0.007.
The same measure, in the same setting: to DIAPH3 (UniProt Q9NSV4) belongs -0.035; to CSNK2A2 (UniProt P19784), -0.213; to CIAO2A (UniProt Q9H5X1), 0.023.
Same read-out and setting: the same measure for CSNK1G3 (UniProt Q9Y6M4): -0.013; for DDX39A (UniProt O00148): 0.02.
On to CIP2A (UniProt Q8TCG1), for which the log2 fold change is -0.008.
As for COG4 (UniProt Q9H9E3), the log2 fold change is 0.096.
The same measure, in the same setting: to DERA (UniProt Q9Y315) belongs -0.051; to CNTN4 (UniProt Q8IWV2), 0.105; to DAZAP1 (UniProt Q96EP5), 0.005.
For the target COPZ1 isoform 4 (UniProt P61923), the log2 fold change was 0.06.
Same read-out and setting: to DBF4 (UniProt Q9UBU7) belongs 0.071.
